Counter-ions that a name gives are not always drawn. ± gives the standard deviation of the averaged measurements.
Tests used:
Assay in all cases: growth (OD600 after 10 h); higher = more growth (less inhibition)
[1] = tested on: E. coli TESEC Alr+ wild-type control; details: compound 0.1 mM; raw OD600 reference: median of DMSO wells 0.241, cell-free background 0.041
Procedure: (§1)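 TESEC Mtb Alr E. coli, or the Alr+ wild-type control, in 384-well plates with Prestwick library compounds at 0.1 mM and 1% DMSO, across arabinose induction levels of 1E3 to 1E7 nM. Growth is read as OD600 after 10 h at 37 °C in triplicate biological replicates.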

E. coli TESEC Mtb Alr [2] = details: compound 0.1 mM
Procedure: as §1

E. coli TESEC Mtb Asd = details: compound 0.1 mM
Procedure: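 TESEC E. coli strains in which the native enzyme is deleted and replaced by arabinose-inducible Mtb Asd, DapB, CysH or TrpD, each grown in its selective medium. Strains were screened against the Prestwick library at 0.1 mM and 1% DMSO in 384-well format at low and high arabinose induction. Growth is read as OD600 after 10 h in triplicate.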

[3] = tested on: E. coli TESEC Alr+ wild-type control; details: compound 0.1 mM; raw OD600 reference: median of DMSO wells 0.49, cell-free background 0.052
Procedure: (§2)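 TESEC Mtb Alr E. coli (ΔaraC ΔtolC ΔentC Δalr ΔdadX, arabinose-inducible Mtb Alr) or the Alr+ wild-type control strain, grown in defined M9-fructose medium without D-alanine in 96-well plates with Prestwick library compounds at 0.1 mM and 1% DMSO. Low Alr induction is 0.1 µM arabinose and high induction is 10 mM arabinose.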

E. coli TESEC Mtb Alr [4] = details: compound 0.1 mM; remark: listed apart in the source
Procedure: as §2

[5] = arabinose 1000 nM, raw OD600 reference: median of DMSO wells 0.294, cell-free background 0.041
[6] = arabinose 10000 nM, raw OD600 reference: median of DMSO wells 0.264, cell-free background 0.041
[7] = arabinose 100000 nM, raw OD600 reference: median of DMSO wells 0.201, cell-free background 0.041
[8] = arabinose 1000000 nM, raw OD600 reference: median of DMSO wells 0.193, cell-free background 0.041
[9] = arabinose 10000000 nM, raw OD600 reference: median of DMSO wells 0.146, cell-free background 0.041
[10] = arabinose induction (level): High, raw OD600 reference: median of DMSO wells 0.331, cell-free background 0.041
[11] = arabinose induction (level): Low, raw OD600 reference: median of DMSO wells 0.417, cell-free background 0.041
[12] = arabinose 100 nM, raw OD600 reference: median of DMSO wells 0.413, cell-free background 0.052
[13] = arabinose 10000000 nM, raw OD600 reference: median of DMSO wells […], cell-free background 0.052

SMILES | growth [1] | growth (E. coli TESEC Mtb Alr [2]; [5]) | growth (E. coli TESEC Mtb Alr [2]; [6]) | growth (E. coli TESEC Mtb Alr [2]; [7]) | growth (E. coli TESEC Mtb Alr [2]; [8]) | growth (E. coli TESEC Mtb Alr [2]; [9]) | growth (E. coli TESEC Mtb Asd; [10]) | growth (E. coli TESEC Mtb Asd; [11]) | growth [3] | growth (E. coli TESEC Mtb Alr [4]; [12]) | growth (E. coli TESEC Mtb Alr [4]; [13])
CN[C@H]1CC[C@@H](c2ccc(Cl)c(Cl)c2)c2ccccc21 [Sertraline] | 0.0407 ± 0.00036 | 0.0417 ± 0.0013 | 0.0403 ± 0.0019 | 0.0432 ± 0.0016 | 0.0393 ± 0.0007 | 0.0414 ± 0.00047 | 0.0545 ± 0.0057 | 0.0508 ± 0.0037 | 0.0502 ± 0.00068 | 0.392 ± 0.036 | 0.0517 ± 0.00092
CN(C)CCCN1c2ccccc2CCc2ccccc21 [Imipramine hydrochloride] | 0.189 ± 0.019 | 0.242 ± 0.018 | 0.285 ± 0.013 | 0.212 ± 0.014 | 0.133 ± 0.0058 | 0.175 ± 0.011 | 0.164 ± 0.026 | 0.363 ± 0.063 | 0.452 ± 0.015 | 0.408 ± 0.0092 | 0.21 ± 0.11
CC(C)c1ccc2oc3nc(N)c(C(=O)O)cc3c(=O)c2c1 [Amlexanox] | 0.158 ± 0.003 | 0.157 ± 0.015 | 0.307 ± 0.0078 | 0.157 ± 0.0046 | 0.248 ± 0.024 | 0.166 ± 0.011 | 0.3928 ± 0.003 | 0.23 ± 0.056 | 0.416 ± 0.015 | 0.0761 ± 0.019 | 0.279 ± 0.018
CC1=C(/C=C/C(C)=C/C=C/C(C)=C/C(=O)O)C(C)(C)CCC1 [Retinoic acid] | 0.281 ± 0.008 | 0.309 ± 0.012 | 0.262 ± 0.006 | 0.246 ± 0.0066 | 0.149 ± 0.006 | 0.162 ± 0.015 | 0.355 ± 0.11 | 0.41 ± 0.0091 | 0.476 ± 0.045 | 0.45 ± 0.0056 | 0.301 ± 0.013
N#Cc1cc(NC(=O)C(=O)O)c(Cl)c(NC(=O)C(=O)O)c1 [Lodoxamide] | 0.264 ± 0.0031 | 0.315 ± 0.006 | 0.2862 ± 0.0018 | 0.173 ± 0.0062 | 0.205 ± 0.013 | 0.134 ± 0.0054 | 0.228 ± 0.029 | 0.366 ± 0.035 | 0.579 ± 0.069 | 0.404 ± 0.014 | 0.348 ± 0.024
CNCC(O)c1ccc(OC(=O)C(C)(C)C)c(OC(=O)C(C)(C)C)c1 (stereo not drawn) [Dipivefrin hydrochloride] | 0.171 ± 0.01 | 0.239 ± 0.018 | 0.255 ± 0.011 | 0.164 ± 0.016 | 0.0939 ± 0.0013 | 0.142 ± 0.004 | 0.174 ± 0.029 | 0.269 ± 0.048 | 0.394 ± 0.018 | 0.391 ± 0.022 | 0.19 ± 0.014
NC(=O)OCC(COC(N)=O)c1ccccc1 [Felbamate] | 0.24 ± 0.0061 | 0.288 ± 0.0029 | 0.26 ± 0.0095 | 0.201 ± 0.023 | 0.204 ± 0.0095 | 0.137 ± 0.0061 | 0.423 ± 0.044 | 0.316 ± 0.031 | 0.608 ± 0.097 | 0.405 ± 0.011 | 0.369 ± 0.025
C[C@H](N)[C@H](O)c1cccc(O)c1 [Metaraminol bitartrate] | 0.245 ± 0.015 | 0.278 ± 0.0096 | 0.267 ± 0.0062 | 0.186 ± 0.013 | 0.185 ± 0.0027 | 0.153 ± 0.018 | 0.333 ± 0.062 | 0.415 ± 0.029 | 0.573 ± 0.076 | 0.426 ± 0.0087 | 0.356 ± 0.0097
CN(C)CCOc1ccc(/C(=C(/CCCl)c2ccccc2)c2ccccc2)cc1 [Toremifene] | 0.0414 ± 0.0014 | 0.04087 ± 0.0004 | 0.04003 ± 0.00032 | 0.0409 ± 0.00036 | 0.04023 ± 0.00025 | 0.04073 ± 0.00021 | 0.0528 ± 0.00055 | 0.057 ± 0.0021 | 0.0478 ± 0.00064 | 0.0666 ± 0.015 | 0.0577 ± 0.0032
Cc1onc(-c2c(Cl)cccc2Cl)c1C(=O)N[C@@H]1C(=O)N2[C@@H]1SC(C)(C)[C@@H]2C(=O)O [Dicloxacillin sodium salt hydrate] | 0.222 ± 0.0048 | 0.226 ± 0.11 | 0.261 ± 0.0043 | 0.196 ± 0.02 | 0.185 ± 0.007 | 0.149 ± 0.0044 | 0.251 ± 0.056 | 0.311 ± 0.09 | 0.516 ± 0.11 | 0.403 ± 0.0099 | 0.351 ± 0.017
N[C@@H](C(=O)N[C@@H]1C(=O)N2C(C(=O)O)=C(Cl)CS[C@H]12)c1ccccc1 [Cefaclor hydrate] | 0.264 ± 0.0067 | 0.315 ± 0.0086 | 0.249 ± 0.0072 | 0.244 ± 0.025 | 0.1991 ± 0.0017 | 0.158 ± 0.021 | 0.333 ± 0.052 | 0.425 ± 0.067 | 0.489 ± 0.033 | 0.224 ± 0.036 | 0.354 ± 0.032
C=C1/C(=C\C=C2/CCC[C@]3(C)[C@@H]([C@H](C)/C=C/[C@@H](O)C4CC4)CC[C@@H]23)C[C@@H](O)C[C@@H]1O [Calcipotriene] | 0.0539 ± 0.0078 | 0.0502 ± 0.0045 | 0.0544 ± 0.0042 | 0.0504 ± 0.0018 | 0.0524 ± 0.0013 | 0.056 ± 0.0013 | 0.0646 ± 0.0023 | 0.0613 ± 0.0049 | 0.0607 ± 0.0046 | 0.234 ± 0.12 | 0.0671 ± 0.0016
CC1Cc2ccccc2N1NC(=O)c1ccc(Cl)c(S(N)(=O)=O)c1 (stereo not drawn) [Indapamide] | 0.225 ± 0.0038 | 0.278 ± 0.01 | 0.27 ± 0.011 | 0.191 ± 0.015 | 0.159 ± 0.0057 | 0.15 ± 0.009 | 0.224 ± 0.01 | 0.442 ± 0.03 | 0.497 ± 0.015 | 0.425 ± 0.014 | 0.336 ± 0.018
COc1cccc(N(C)C(=S)Oc2ccc3c(c2)CCCC3)n1 [Liranaftate] | 0.213 ± 0.0062 | 0.259 ± 0.0073 | 0.2888 ± 0.0012 | 0.167 ± 0.0063 | 0.1202 ± 0.0011 | 0.149 ± 0.0092 | 0.297 ± 0.025 | 0.426 ± 0.045 | 0.385 ± 0.0054 | 0.407 ± 0.038 | 0.127 ± 0.0031
C#C[C@]1(O)CC[C@H]2[C@@H]3CCc4cc(OC)ccc4[C@H]3CC[C@@]21C [Ethynylestradiol 3-methyl ether] | 0.193 ± 0.01 | 0.279 ± 0.0063 | 0.262 ± 0.013 | 0.184 ± 0.015 | 0.163 ± 0.0052 | 0.149 ± 0.0072 | 0.383 ± 0.025 | 0.413 ± 0.06 | 0.564 ± 0.025 | 0.405 ± 0.011 | 0.348 ± 0.024
CC1(C)OC(=O)NC1=O [Dimethadione] | 0.243 ± 0.0066 | 0.295 ± 0.016 | 0.2697 ± 0.0012 | 0.191 ± 0.017 | 0.184 ± 0.0086 | 0.139 ± 0.0053 | 0.292 ± 0.005 | 0.414 ± 0.022 | 0.526 ± 0.075 | 0.406 ± 0.017 | 0.347 ± 0.011
NC(=O)c1cc[n+](CC2=C(C(=O)[O-])N3C(=O)[C@@H](NC(=O)[C@@H](c4ccccc4)S(=O)(=O)O)[C@H]3SC2)cc1 [Cefsulodin sodium salt] | 0.257 ± 0.0041 | 0.309 ± 0.014 | 0.235 ± 0.007 | 0.228 ± 0.006 | 0.2032 ± 0.0015 | 0.145 ± 0.0069 | 0.33 ± 0.084 | 0.423 ± 0.028 | 0.636 ± 0.015 | 0.366 ± 0.012 | 0.356 ± 0.014
CCN1CCCC1CNC(=O)c1cc(S(=O)(=O)CC)c(N)cc1OC (stereo not drawn) [Amisulpride] | 0.235 ± 0.0063 | 0.3 ± 0.011 | 0.253 ± 0.005 | 0.251 ± 0.025 | 0.169 ± 0.003 | 0.16 ± 0.0017 | 0.332 ± 0.093 | 0.377 ± 0.067 | 0.578 ± 0.046 | 0.408 ± 0.011 | 0.3237 ± 0.0029

Reference: the supplement of paper PMC9262897, “Low-cost anti-mycobacterial drug discovery using engineered E. coli” (Nature Communications, 2022)
